Experimental findings from PubChem BioAssay AID1851 (National Center for Advancing Translational Sciences (NCATS), 2009) are described below.

Usually AC50 stands for the concentration giving half of the maximal activity seen.

Each structure is given as a SMILES string. Hit rate of the full screen: of about 16,000 compounds, about 2,600 (16%) were called active. Roughly 20% stayed inconclusive and do not appear here. Calls come from the whole dose curve; as a rule, active = well fitted curve in the direction sought with a large enough effect; inconclusive = small, poorly fitted or top-dose-only effect, or effect the other way; inactive = no such curve, though single readings can be large or run the other way. Only a sample is shown.
% is set by controls: 0 for no effect and ±100 for the full control effect.

Chain of Cytochrome P450 2D6 (Homo sapiens) (P10635 whole entry, looked up): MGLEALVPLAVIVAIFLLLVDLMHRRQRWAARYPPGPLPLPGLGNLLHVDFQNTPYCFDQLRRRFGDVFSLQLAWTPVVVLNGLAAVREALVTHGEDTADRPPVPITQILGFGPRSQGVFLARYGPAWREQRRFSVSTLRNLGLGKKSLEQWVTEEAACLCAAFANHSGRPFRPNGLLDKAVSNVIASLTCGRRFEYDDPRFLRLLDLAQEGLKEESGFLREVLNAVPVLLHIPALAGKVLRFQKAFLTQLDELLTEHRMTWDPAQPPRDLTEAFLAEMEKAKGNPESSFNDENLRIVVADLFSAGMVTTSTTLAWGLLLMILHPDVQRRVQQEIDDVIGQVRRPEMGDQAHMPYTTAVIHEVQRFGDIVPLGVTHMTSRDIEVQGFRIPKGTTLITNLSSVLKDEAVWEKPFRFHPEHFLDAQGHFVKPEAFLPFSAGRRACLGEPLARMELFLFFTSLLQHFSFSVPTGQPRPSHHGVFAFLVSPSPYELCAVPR

The test concerns the target Cytochrome P450 2D6 (Homo sapiens) (UniProt P10635). The test is described as follows: Cytochrome panel assay with activity outcomes. To be noted: recombinant CYP, pro-luciferin dealkylation, luminescence, p450-cyp2d6; series mostly up to 57.1 µM.
With `COc1ccc(-c2cc(C(=O)Nc3nc4c(C)cccc4s3)c3ccccc3n2)cc1OC`, the AC50 entry was “inactive”.

With `COc1ccccc1NC(=O)N1CCCC1C(=O)NCc1ccc2c(c1)OCO2` (centres undefined), the AC50 was 14.1 µM (active).

Turning to `Cc1nc2cnc(N3CCN(C)CC3)nc2n(-c2ccccc2)c1=O`, the AC50 entry is “inactive”.

Take `COc1ccccc1NC(=O)c1ccc(-n2cccn2)nc1`: the AC50 is 7.94 µM (active).

For the compound `CCCCCC1=C2CNC(CC(C)C)(C(=O)OC)C=C2C(C)C1=O` (centres undefined), the AC50 was 5.01 µM (active).

For the compound `NS(=O)(=O)c1cc(Br)c(N=Nc2ccc(O)c3ncccc23)c(Br)c1`, the activity, negative = inhibition is -4.11% [at 11.4 µM] (inactive).

In the case of `CC(C)(C)c1ccc(OCC(=O)O)c(Cl)c1`, the activity, negative = inhibition is 12.8% [at 11.4 µM] (inactive).

For the compound `CN1CCN(c2ncc3nc(-c4cc(F)cc(F)c4)c(=O)n(Cc4cccs4)c3n2)CC1`, the AC50 result is “inactive”.

For the compound `CCCCN(c1ccccc1)c1ncnc2c1cnn2C`, the activity, negative = inhibition is -12.5% [at 11.4 µM] (inactive).

With `COCC(=O)N1CCC2(CCCN(Cc3ccccc3OC)C2)CC1`, the AC50 result was “inactive”.

Take `Cc1cc(Cl)ccc1OCC(=O)NCc1ccncc1`: the AC50 is 2.82 µM (active).

As for `CN(Cc1ccccc1)S(=O)(=O)c1ccc(OCC(=O)N2CCOCC2)cc1`, the AC50 result was “inactive”.

Take `Cc1cc(C)n(Cc2ccc(NC(=O)c3ccc(COc4ccccc4Br)cc3)cc2)n1`: the AC50 entry was “inactive”.

Take `O=C(OCc1ccccc1)/C(=C/c1ccc(Cl)cc1)NC(=O)c1ccccc1Cl`: the AC50 entry is “inactive”.

In the case of `COc1ccc(-c2c(C)oc3c(CN4CCN(CCO)CC4)c(O)ccc3c2=O)cc1OC`, the AC50 result is “inactive”.

For the compound `N#Cc1c(-c2ccccc2)ccnc1Oc1ccccc1`, the AC50 entry was “inactive”.

As for `COc1ccc2[nH]cc(CCNc3nc(-c4cccnc4)nc4ccccc34)c2c1`, the AC50 is 6.31 µM (active).

Turning to `CCCc1nnc(NC(=O)c2cccs2)s1`, the AC50 result is “inactive”.

For the compound `O=C(NNC(=O)c1ccccc1-n1cccc1)c1ccccc1`, the AC50 entry was “inactive”.

As to `Cc1cc(C2(c3cc(C)c(O)c(C(=O)O)c3)OS(=O)(=O)c3ccccc32)cc(C(=O)O)c1O`, the activity, negative = inhibition is 5.11% [at 11.4 µM] (inactive).

`Cc1cccc(-c2n[nH]c([N+](=O)[O-])n2)c1`: the AC50 entry is “inactive”.

`Cc1nc(-c2cccnc2)sc1C(=O)Nc1ccc(F)cc1F`: the AC50 result was “inactive”.

Regarding `COc1cccc([C@H](O)Cn2cc(-c3ccc(CON=C(C)C)cc3)nn2)c1`, the activity, negative = inhibition was 4% [at 11.4 µM] (inactive).

In the case of `CCN(CC)S(=O)(=O)c1ccc2c(c1)nc(SCC(=O)N1CCOCC1)n2-c1ccccc1OC`, the AC50 entry was “inactive”.

Consider `CC1CCCC(C)N1C(=O)c1cc(-c2ccc(Cl)c(Cl)c2)on1` (centres undefined), for which the AC50 entry was “inactive”.

Take `COc1ccccc1-c1nccc(NC2CCNCC2)n1`: the AC50 entry was “inactive”.

As to `CCN(CC)c1nc(Nc2ccccc2)nc(Oc2ccc(C(=O)OC)cc2)n1`, the AC50 entry was “inactive”.

As for `CCC(=O)Nc1c2c(nc3c1CCC3)CCCC2`, the AC50 result was “inactive”.

Consider `CC12CC[C@@H]3c4ccc(OP(=O)(O)O)cc4CCC3C1CCC2=O` (some centres undefined), for which the activity, negative = inhibition was 0.651% [at 11.4 µM] (inactive).

Take `COC(=O)[C@@]1(Cc2ccc(F)cc2)[C@@H]2C(=CC(=O)[C@H]2CC(=O)C(=O)N2CCCC2)CN1C(=O)c1ccccc1`: the AC50 entry was “inactive”.

In the case of `O=C(c1cnccn1)N1CCC2(CC1)CN(c1ccccn1)C2`, the AC50 result is “inactive”.

Turning to `CCCCOc1ccc(-c2nnn(CC(=O)c3c[nH]c4ccccc34)n2)cc1`, the AC50 entry was “inactive”.

Consider `N[C@H](C(=O)N[C@@H]1C(=O)N2C(C(=O)O)=C(Cl)CS[C@@H]12)c1ccccc1`, for which the AC50 result was “inactive”.

For `c1ccc2cc(-c3csnn3)ccc2c1`, the AC50 result is “inactive”.

Regarding `C[C@@H](C(=O)NCCc1c[nH]c2ccccc12)[C@H]1C[C@]1(C)[C@H](NC(=O)OCc1ccccc1)c1ccccc1`, the AC50 is 2 µM (active).

Take `Cn1c(=O)c2[nH]cnc2n(C)c1=O`: the AC50 entry was “inactive”.

As for `COCCCNC(=O)CN(c1ccc(OC)cc1)S(=O)(=O)c1ccc(NC(C)=O)cc1`, the AC50 result was “inactive”.

In the case of `Clc1ccccc1-c1nccc(-n2ccnc2)n1`, the AC50 was 7.94 µM (active).

As for `COc1ccc(/C=N\NC(=O)O)cc1`, the activity, negative = inhibition was 12.1% [at 11.4 µM] (inactive).

On to `CCOc1ccc(NC(=O)c2nnn(CC(=O)Nc3ccccc3OC)c2N)cc1`, for which the AC50 entry was “inactive”.

On to `CCOC(=O)c1c(NC(=O)Nc2ccccc2)sc(C)c1C`, for which the AC50 result was “inactive”.

Take `CC1(C)CC(=O)c2c(Cc3ccccc3)n[nH]c2C1`: the AC50 result was “inactive”.

As to `CC1(C)O[C@@H]2C[C@H]3[C@H]4C[C@H](F)C5=CC(=O)C=C[C@@]5(C)[C@@H]4[C@H](O)C[C@]3(C)[C@]2(C(=O)CO)O1`, the AC50 entry was “inactive”.

For the compound `O=C(O)c1ccc(C(=O)c2ccccc2)c(C(=O)O)c1`, the activity, negative = inhibition was 14.9% [at 11.4 µM] (inactive).

For `N[C@@H](Cc1ncccn1)C(=O)O`, the activity, negative = inhibition was -1.91% [at 11.4 µM] (inactive).

Regarding `COc1cc(/C=N/NC(=O)c2cccs2)ccc1OCc1ccccc1`, the AC50 entry was “inactive”.

On to `Cc1nc2cnc(Oc3cccc(Cl)c3)nc2n(C[C@H]2CCCO2)c1=O`, for which the AC50 entry is “inactive”.

In the case of `CCCn1nnnc1NC(=O)c1ccc(C)cc1Cl`, the AC50 entry was “inactive”.

As for `COC(=O)[C@]1(C)CCC(c2ccc(C)cc2)=C(CC(=O)O)C1`, the activity, negative = inhibition was 13.4% [at 11.4 µM] (inactive).

Turning to `CSc1nc2ccccc2cc1/C=C(\C#N)c1ccccc1`, the AC50 result is “inactive”.

As for `CSc1cccc(NC(=O)OC2CCCCCCCCCCC2)c1`, the activity, negative = inhibition was 10.7% [at 11.4 µM] (inactive).

In the case of `CCOC(=O)/C(C#N)=C\N(C)C`, the AC50 result was “inactive”.

`Nc1ccc(N2CCN(C(=O)c3ccco3)CC2)cc1`: the AC50 result is “inactive”.

`CN=C(N)/N=C(\N)Nc1cc2ccccc2c2ccccc12`: the AC50 is 1.58 µM (active).

Consider `Cc1nn(C)cc1CNC(=O)CCC(=O)O`, for which the AC50 entry was “inactive”.

For `NCC[C@H]1CCC[C@H](CCN)N1`, the AC50 result was “inactive”.

As to `O=C(c1ccc(-c2nnc(Nc3ccccc3)c3ccccc23)cc1)N1C[C@H]2C[C@H](C1)c1cccc(=O)n1C2`, the AC50 entry was “inactive”.

Regarding `COc1ccc(NC(=O)c2ccc(-c3ccc(-c4noc(C)n4)cc3C)cc2)cc1OCCN(C)C`, the AC50 was 12.6 µM (active).

With `CCc1cc2c(Sc3nc4ccccc4s3)ncnc2s1`, the AC50 entry is “inactive”.

In the case of `O=C(Cc1ccccc1)Nc1nc(=O)c2ccccc2s1`, the AC50 entry was “inactive”.

With `Cc1cc(=O)n2c3ccccc3n(CC(O)CN3CCCCC3)c2c1C#N` (centres undefined), the AC50 is 8.91 µM (active).

Turning to `COc1ccc2nc(NC(C)=O)sc2c1`, the AC50 entry is “inactive”.

On to `Cc1cccc(-n2cnc(C(=O)NC3CCCCCC3)c2)n1`, for which the AC50 entry is “inactive”.

Take `COc1cc(/C=N/NC(=O)c2cccnc2)ccc1OC(=O)c1ccc2c(c1)OCO2`: the AC50 entry was “inactive”.

In the case of `COC(=O)c1cccc(NC(=O)/C=C/c2cccc([N+](=O)[O-])c2)c1`, the AC50 entry is “inactive”.

For `COC(=O)N1CCC2(CCN(C(=O)Nc3ccccc3)CC2)CC1`, the AC50 entry is “inactive”.

For the compound `Cn1cccc1C(=O)N1CCC2(CC1)CN(c1ccncc1)C2`, the AC50 entry was “inactive”.

As for `Cc1cc(NC(=O)CSc2nc3ccsc3c(=O)n2Cc2ccccn2)n[nH]1`, the AC50 entry was “inactive”.

Turning to `CCN(CC)C(=O)CSc1nnc(-c2ccco2)n1N`, the AC50 result was “inactive”.

For the compound `O=c1c(-c2ccc(F)cc2)nc2cncnc2n1C1CC1`, the AC50 entry was “inactive”.

Take `COc1ccccc1CN1CC2(CCN(C(=O)c3ccncc3)CC2)C1`: the AC50 is 0.794 µM (active).

Turning to `CCN1CCc2c(sc(NC(=S)NC(=O)c3ccccc3)c2C#N)C1`, the AC50 result was “inactive”.

Turning to `CCCCCCCCCCn1c2c(c(=N)c3c1CCC3)CCC2`, the AC50 was 3.55 µM (active).

For `S=C1N(c2ccccc2)C(c2ccc(Cl)cc2)N2CCCN12` (centres undefined), the AC50 entry is “inactive”.

`CC(C)(C)C(=O)NNC(=O)CCCOc1ccc(Cl)cc1Cl`: the AC50 entry was “inactive”.

With `CO[C@@H]1/C=C\CC(=O)N[C@@H](C)C(=O)OC[C@H](NS(=O)(=O)c2ccc(C)cc2)[C@H](C)/C=C\CC(=O)OC[C@H]1C`, the activity, negative = inhibition is -18.7% [at 11.4 µM] (inactive).

On to `COc1ccc(Oc2ncc3nc(C)c(=O)n(C)c3n2)cc1`, for which the AC50 entry was “inactive”.

`O=C(O)c1cccnc1`: the AC50 result is “inactive”.

As to `FC(F)(F)c1ccccc1-c1nc(NC2CCNCC2)c2ccccc2n1`, the AC50 entry was “inactive”.

Consider `COc1cccc2c1OC[C@@H](CO)[C@H]2N(C)C(=O)Nc1ccc(Cl)cc1Cl`, for which the AC50 was 3.55 µM (active).

Turning to `COc1cc2c(cc1NC(=O)Nc1ccccc1)oc1ccccc12`, the AC50 is 10 µM (active).

Turning to `Cc1ccc(CCNC(=O)C2CC(c3ccccc3[N+](=O)[O-])=NO2)cc1` (centres undefined), the AC50 is 2.51 µM (active).

Turning to `O=C(O)Cc1cc2ccccc2nc1C(=O)O`, the AC50 entry was “inactive”.

As to `Cc1ccc(C(=O)NNC(=O)C2CCCN(c3ncccn3)C2)cc1` (centres undefined), the AC50 result is “inactive”.

Take `CCSc1c(C(=O)NC)ccc2c1C(=O)c1ccccc1C2=O`: the AC50 entry is “inactive”.

As to `Cc1nnc(NC(=O)c2oc3c(ccc4ccccc43)c2C)s1`, the AC50 entry is “inactive”.

Regarding `CC(=O)Nc1ccc(N2C(=O)CSC2c2c(F)cccc2Cl)cc1` (centres undefined), the AC50 entry is “inactive”.

Consider `CCOC(=O)N1CCC(NC(=O)c2cc(S(=O)(=O)N3CCCC3)cn2C)CC1`, for which the AC50 entry was “inactive”.

For the compound `O=C(CNC1CCCCCC1)Nc1ccccc1N1CCCCC1`, the AC50 is 1.41 µM (active).

For the compound `Nc1nc(-c2cccs2)cs1`, the AC50 result was “inactive”.

`CCCc1cc2c(n1CCc1ccc(Cl)cc1)C(C)C1CN(C(=O)c3ccccc3)C(C)(C(=O)OC)C21` (centres undefined): the AC50 is 5.01 µM (active).

On to `CCOC(=O)/C(C(N)=NCCCO)=C(/O)c1ccccc1`, for which the AC50 result was “inactive”.

Regarding `CC(C)CN1CCCC2(CCN(C(=O)c3cccn3C)CC2)C1`, the AC50 result was “inactive”.

On to `Cc1ccc(-c2nnc(C)c(N3CC(C)OC(C)C3)n2)cc1` (centres undefined), for which the AC50 result is “inactive”.

Turning to `O=C(c1cnccn1)N1CCC2(CC1)CCN(c1ncccn1)CC2`, the AC50 result is “inactive”.

In the case of `COc1ccc(C(O)c2nccn2Cc2ccccc2)cc1` (centres undefined), the concentration at half-maximal activity (AC50) was 10 µM (active).

On to `O=C1C(=O)c2ccccc2C(O)=C1C1CCC(c2ccc(Cl)cc2)CC1` (centres undefined), for which the activity, negative = inhibition is 1.9% [at 25.6 µM] (inactive).

As for `O=C(Cn1cnc([N+](=O)[O-])n1)N/N=C/c1ccccc1O`, the AC50 result is “inactive”.

In the case of `COc1ccc(-c2[nH]c(-c3ccc(C(=O)O)cc3)nc2-c2ccccc2)cc1`, the AC50 result is “inactive”.
